# Measured values published in PubChem BioAssay AID1159580 (chemical genetic matrix, 2015).
# Several values for one entry are separate records, joined by “and”; a condition that tells them apart may be missing. Equal entries are not always repeated. Among all 5,500 compounds or so, about 2,000 (36%) were called active. Roughly 18% stayed inconclusive and do not appear here. This is one part of the list. Unmarked numbers belong to inactive results. No stated cut-off is given here; in the data, active means normalized growth mostly below about 0.91 (no sharp cut-off); inconclusive means no clear call, values can overlap the other calls; inactive means mostly above about 0.92.
# Test: chemical genetic growth profiling, strain panel (AID 1159580);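 further: tested at 20 µM; growth read once vehicle control cultures reached saturation at 30 °C; 1 = growth at the plate median or of vehicle wells; lower values mean less growth of the strain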
# Conditions: S. cerevisiae deletion strains, growth OD
compound,measurement,setting,value
CO[C@@]12[C@@H]3NC3CN1C1=C(C(=O)C(N)=C(C)C1=O)[C@@H]2COC(N)=O (some centres not stated),normalized growth,"locus YAL013W, strain DEP1, active compounds read low",0.997
same,normalized growth,"locus YAL021C, strain ccr4, active compounds read low",0.98
same,normalized growth,"locus YAL026C, strain drs2, active compounds read low",0.969
same,normalized growth,"locus YAL030W, strain snc1, active compounds read low",0.989
same,normalized growth,"locus YBL061C, strain skt5, active compounds read low",0.964
same,normalized growth,"locus YBR009C, strain hhf1, active compounds read low",1
same,normalized growth,"locus YBR021W, strain FUR4, active compounds read low",0.995
same,normalized growth,"locus YBR023C, strain chs3, active compounds read low",0.962
same,normalized growth,"locus YBR171W, strain sec66, active compounds read low",0.958
same,normalized growth,"locus YBR229C, strain ROT2, active compounds read low",1
same,normalized growth,"locus YBR231C, strain swc5, active compounds read low",0.954
same,normalized growth,"locus YBR279W, strain paf1, active compounds read low",0.978
same,normalized growth,"locus YCL011C, strain gbp2, active compounds read low",0.95
same,normalized growth,"locus YCL016C, strain dcc1, active compounds read low",1.01
same,normalized growth,"locus YCL029C, strain bik1, active compounds read low",0.971
same,normalized growth,"locus YCL061C, strain MRC1, active compounds read low",0.919 (active)
same,normalized growth,"locus YCL069W, strain vba3, active compounds read low",0.984
same,normalized growth,"locus YCR088W, strain abp1, active compounds read low",0.971
same,normalized growth,"locus YDL005C, strain med2, active compounds read low",0.972
same,normalized growth,"locus YDL035C, strain GPR1, active compounds read low",1
same,normalized growth,"locus YDL040C, strain nat1, active compounds read low",0.973
same,normalized growth,"locus YDL074C, strain BRE1, active compounds read low",1.04
same,normalized growth,"locus YDL101C, strain DUN1, active compounds read low",1.01
same,normalized growth,"locus YDL134C, strain PPH21, active compounds read low",1.01
same,normalized growth,"locus YDL185W, strain tfp1, active compounds read low",0.972
same,normalized growth,"locus YDL192W, strain arf1, active compounds read low",0.974
same,normalized growth,"locus YDR001C, strain nth1, active compounds read low",0.954
same,normalized growth,"locus YDR069C, strain doa4, active compounds read low",0.926
same,normalized growth,"locus YDR101C, strain arx1, active compounds read low",1
same,normalized growth,"locus YDR137W, strain rgp1, active compounds read low",0.955
same,normalized growth,"locus YDR150W, strain NUM1, active compounds read low",0.987
same,normalized growth,"locus YDR159W, strain sac3, active compounds read low",0.998
same,normalized growth,"locus YDR162C, strain NBP2, active compounds read low",1.05
same,normalized growth,"locus YDR195W, strain ref2",0.879
same,normalized growth,"locus YDR297W, strain sur2, active compounds read low",0.966
same,normalized growth,"locus YDR318W, strain mcm21, active compounds read low",0.977
same,normalized growth,"locus YDR334W, strain swr1, active compounds read low",0.934
same,normalized growth,"locus YDR335W, strain msn5, active compounds read low",0.963
same,normalized growth,"locus YDR388W, active compounds read low",0.982
same,normalized growth,"locus YDR392W, strain spt3, active compounds read low",1.06
same,normalized growth,"locus YDR502C, strain sam2, active compounds read low",1.01
same,normalized growth,"locus YEL003W, strain gim4, active compounds read low",0.973
same,normalized growth,"locus YEL037C, strain rad23, active compounds read low",0.975
same,normalized growth,"locus YEL061C, strain CIN8 (second series), active compounds read low",0.95
same,normalized growth,"locus YEL061C, strain CIN8, active compounds read low",0.998
same,normalized growth,"locus YER015W, strain faa2, active compounds read low",1
same,normalized growth,"locus YER016W, strain bim1, active compounds read low",1.01
same,normalized growth,"locus YER110C, active compounds read low",0.968
same,normalized growth,"locus YER111C, strain swi4, active compounds read low",0.981
same,normalized growth,"locus YER155C, strain BEM2 (second series), active compounds read low",0.962
same,normalized growth,"locus YER155C, strain BEM2, active compounds read low",0.993
same,normalized growth,"locus YER167W, strain BCK2, active compounds read low",0.994
same,normalized growth,"locus YFR010W, strain ubp6, active compounds read low",0.927
same,normalized growth,"locus YGL078C, strain dbp3, active compounds read low",0.996
same,normalized growth,"locus YGL086W, strain mad1, active compounds read low",0.963
same,normalized growth,"locus YGL167C, strain pmr1, active compounds read low",0.94
same,normalized growth,"locus YGL173C, strain kem1, active compounds read low",0.981
same,normalized growth,"locus YGL227W, strain vid30, active compounds read low",0.974
same,normalized growth,"locus YGL240W, strain doc1, active compounds read low",0.966
same,normalized growth,"locus YGL248W, strain PDE1, active compounds read low",1
same,normalized growth,"locus YGL253W, strain hxk2, active compounds read low",0.988
same,normalized growth,"locus YGR078C, strain PAC10, active compounds read low",1.04
same,normalized growth,"locus YGR135W, strain pre9, active compounds read low",1.02
same,normalized growth,"locus YGR229C, strain SMI1, active compounds read low",1.02
same,normalized growth,"locus YGR252W, strain gcn5, active compounds read low",0.943
same,normalized growth,"locus YHR013C, strain ard1, active compounds read low",0.985
same,normalized growth,"locus YHR027C, strain rpn1, active compounds read low",0.978
same,normalized growth,"locus YHR030C, strain SLT2, active compounds read low",0.993 and 0.988
same,normalized growth,"locus YHR079C, strain IRE1 (second series), active compounds read low",0.994
same,normalized growth,"locus YHR079C, strain IRE1, active compounds read low",0.957
same,normalized growth,"locus YHR094C, strain hxt1, active compounds read low",0.975
same,normalized growth,"locus YHR129C, strain ARP1, active compounds read low",1
same,normalized growth,"locus YHR142W, strain chs7, active compounds read low",0.987
same,normalized growth,"locus YHR200W, strain rpn10, active compounds read low",0.971
same,normalized growth,"locus YIL066C, strain RNR3, active compounds read low",0.998
same,normalized growth,"locus YIL073C, strain SPO22, active compounds read low",0.914
same,normalized growth,"locus YIL125W, strain kgd1, active compounds read low",0.996
same,normalized growth,"locus YIR030C, strain dcg1, active compounds read low",0.991
same,normalized growth,"locus YJL092W, strain hpr5, active compounds read low",0.936
same,normalized growth,"locus YJL095W, strain BCK1 (second series), active compounds read low",0.967
same,normalized growth,"locus YJL095W, strain BCK1, active compounds read low",1.04 and 0.999
same,normalized growth,"locus YJL115W, strain asf1, active compounds read low",0.968
same,normalized growth,"locus YJL129C, strain trk1, active compounds read low",0.96
same,normalized growth,"locus YJL134W, strain LCB3, active compounds read low",1
same,normalized growth,"locus YJL154C, strain vps35, active compounds read low",0.958
same,normalized growth,"locus YJL164C, strain tpk1, active compounds read low",1.01
same,normalized growth,"locus YJL166W, strain qcr8, active compounds read low",0.932
same,normalized growth,"locus YJL168C, strain set2, active compounds read low",0.983
same,normalized growth,"locus YJL187C, strain SWE1 (second series), active compounds read low",1.01
same,normalized growth,"locus YJL187C, strain SWE1, active compounds read low",0.98
same,normalized growth,"locus YJR043C, strain POL32, active compounds read low",0.98
same,normalized growth,"locus YJR066W, strain TOR1, active compounds read low",0.941
